Assay outcomes from PubChem.
D2 antagonist: antagonists of human D2 dopamine receptor. P14416. HEK293 TREx D2 cells, calcium flux, dopamine EC80. inhibition, % at 10 µM. actives 2% (n = 340,000). AID 485344; in the data active = inhibition above about 30%; inactive = below that, where a call was filed; note: 0% is about no effect
Target sequence (P14416 whole entry, looked up): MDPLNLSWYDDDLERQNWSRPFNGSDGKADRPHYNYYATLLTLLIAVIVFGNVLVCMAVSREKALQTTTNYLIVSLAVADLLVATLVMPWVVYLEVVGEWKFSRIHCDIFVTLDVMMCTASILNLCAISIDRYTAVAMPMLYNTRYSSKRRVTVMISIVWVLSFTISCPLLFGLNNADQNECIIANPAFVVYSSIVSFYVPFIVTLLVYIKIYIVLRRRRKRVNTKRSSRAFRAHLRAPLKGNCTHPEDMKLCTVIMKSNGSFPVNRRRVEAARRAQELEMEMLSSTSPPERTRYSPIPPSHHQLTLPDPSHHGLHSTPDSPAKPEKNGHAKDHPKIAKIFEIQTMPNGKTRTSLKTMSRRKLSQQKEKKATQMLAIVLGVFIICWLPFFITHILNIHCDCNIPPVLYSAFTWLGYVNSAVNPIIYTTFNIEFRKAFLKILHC
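Overnight-induced (tetracycline, 30 C) HEK293 T-REx cells carrying force-coupled D2 receive a no-wash calcium dye, then compound, then EC80 dopamine at 180 s; signals are read kinetically throughout.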
D2 ag-1: activates the human D2 dopamine receptor; P14416; DiscoveRx PathHunter D2 beta-arrestin, luminescence, 90 min; 100% = 57 uM dopamine signal; activation, % (concentration not given with the values); actives 0.084% (n = 360,000); in the data active = activation above about 40%; inconclusive = between about 15% and that limit
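DiscoveRx PathHunter D2 beta-arrestin cells (2,100/well) attached overnight, then compound-stimulated 90 min at 37 C in HBSS/10 mM HEPES/0.1% Tween-20 buffer; beta-galactosidase complementation read by luminescence after 1 h at ambient temperature. Dopamine 57 uM final (EC100) as control.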
D2 ag-2: D2 dopamine receptor (human) agonism. P14416. HEK293 T-REx D2 cells, calcium flux agonist mode. actives 0.53% (n = 340,000). activation, % at 2 µM;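 active = activation over 3 SD above normal in the single-dose calcium agonist read, cut at about 30% in these data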; note: 0% is about no effect
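Tetracycline-induced HEK293 Trex cells with D2 receptor force-coupled to calcium signaling, plated overnight at 30 C and loaded with no-wash calcium dye. Calcium flux read kinetically for 180 s after compound addition; responses flag agonists.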
D2 PAM-1: positive allosteric modulators of human D2 dopamine receptor; P14416; DiscoveRx D2 beta-arrestin cells, luminescence, 90 min; 100% = 57 uM dopamine signal; potentiation, % (test concentration not listed); actives 0.23% (n = 360,000); AID 624464; in the data active = potentiation above about 50%; inconclusive = mostly about 30% to 49%
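PathHunter D2 cells, attached overnight at 37 deg C, received compound in DMSO plus dopamine at EC20 (50 nM final) for 90 min at 37 deg C. Beta-arrestin recruitment was read as luminescence after 1 h with detection reagent at ambient temperature.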
D2 PAM-2: D2 dopamine receptor (human) potentiation. AID 485347. HEK293 T-REx D2, calcium flux, EC20 dopamine potentiation. actives 0.34% (n = 340,000). potentiation, % at 10 µM;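 active = potentiation over 3 SD above the plate norm, cut at about 30% in these data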; note: 0% is about no effect
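Potentiation of an EC20 dopamine calcium response measured kinetically over 180 s, after a preceding 180 s compound-only read flagging agonists. Cells: inducible Hek293 Trex D2 line, 4000/well, cultured overnight at 30 C before dye loading.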
The depositor's hits bear a star; u = inconclusive; x = no result given. Sampled rows, rich in hits. Any-hit rate of the full collection: about 2.4%.

SMILES	D2 antagonist	D2 ag-1	D2 ag-2	D2 PAM-1	D2 PAM-2
COc1cc(/C=C2\SC(=N)N(c3ccc(F)cc3)C2=O)ccc1O	56*	1	2	-20	-23
Cc1ccc(S(=O)(=O)N(C)C)cc1NC(=O)Nc1ccccc1F	64*	-3	-1	-14	-27
NNC(=O)CCc1nc2ccc(O)cc2[nH]1	0	1	-1	-5	-2
COc1ccc2c(c1)c1c(c(=O)n(-c3ccccc3)c(=O)n1CC(=O)Nc1ccc(F)cc1)n2C	x	x	x	x	-10
CCc1ccc(S(=O)(=O)c2nnn3c2nc(N2CCOCC2)c2ccccc23)cc1	3	-6	-1	-2	32*
CCOC(=O)c1cc(-c2ccc(C)o2)n[nH]1	30*	0	-1	-10	-15
COC(=O)c1ccccc1NC(=O)CSc1nnc(-c2ccc(C)cc2)o1	7	x	1	x	31*
Cc1cccc(/C=N\NC(=O)c2ccc(Cl)cc2)c1O	30*	0	-1	-14	-31
N#Cc1c(N)sc(=S)c2c1CCN(Cc1ccccc1)C2	32*	x	1	x	10
CC(C)c1onc(C(=O)Nc2cccc(O)c2)c1[N+](=O)[O-]	7	9	0	6	-9
CCCCn1c(CCC)nc([N+](=O)[O-])c1Sc1ccc(Cl)cn1	40*	-2	2	-13	-12
Fc1ccc(NC(=S)NC2CCN(Cc3ccccc3)CC2)cc1	x	-2	x	25	x
COc1cccc(OC(=O)N2CCOCC2)c1	2	-18	0	-10	-10
O=C(NCCC1CCCCN1S(=O)(=O)c1cccs1)C(=O)Nc1cccc(F)c1 (stereo not given)	15	-5	-1	-16	13
COc1cc(C(=O)Nc2ccc(Cl)c([N+](=O)[O-])c2)cc(OC)c1OC	37*	1	2	-17	-14
CCOC(=O)CN(C(=O)CSc1nnc2c(n1)[nH]c1c(C)cc(C)cc12)c1ccccc1	61*	x	1	x	-22
Cc1ccccc1OCC(=O)OCC(=O)Nc1ccc(Cl)cn1	31*	-3	1	-4	-12
CCOc1ccc2nc(SCC(=O)Nc3ccc(F)cc3)nc(-c3ccccc3)c2c1	x	x	0	x	-5
COc1ccc(NC(=S)N(CCCN2CCC(C)CC2)Cc2cccs2)cc1Cl	5	-3	0	-22	-8
CCOc1ccc(NC(=O)C2CCC(CNc3c(N4CCC(C)CC4)c(=O)c3=O)CC2)cc1 (stereo not given)	31*	-3	0	6	4
COc1ccccc1CSc1nc2n(n1)C(c1ccccc1)C(C(=O)Nc1ccc(C)cc1)=C(C)N2 (stereo not given)	x	x	0	x	-6
CSc1cccc(NC(=O)CCCNC(=O)c2ccc(Cl)cc2)c1	45*	-2	-1	-14	-23
Cc1ccc(-c2noc(C3CC(=O)N(c4ccc5c(c4)OCCO5)C3)n2)cc1 (stereo not given)	x	x	0	x	-10
C=C(C)COc1ccc(-c2[nH]ncc2-c2ccc(OC)cc2)c(O)c1	-14	2	x	-5	9
Clc1ccc(OCc2nnc(-c3ccccc3Br)o2)cc1	36*	-1	0	0	-1
SMILES	D2 antagonist	D2 ag-1	D2 ag-2	D2 PAM-1	D2 PAM-2
O=C(COC(=O)c1cc([N+](=O)[O-])ccc1N1CCOCC1)Nc1ccc(Cl)cc1	42*	2	1	-28	-8
CCc1cccc(CC)c1NC(=O)CCCSc1nc2ccccc2s1	30*	2	-1	15	-2
COc1ccc(Cl)cc1N(C(=O)c1ccco1)C(C(=O)NC1CCCC1)c1cccnc1 (stereo not given)	4	-5	-2	-10	-3
Cc1cccn2c(=O)c3cc(C#N)c(=O)n(Cc4cccnc4)c3nc12	41*	0	0	-16	1
Cc1ccc(-c2cn(-c3ccccc3)c(SCC(N)=O)n2)cc1C	10	-3	-1	6	-7
Cc1ccc(/C=C/c2onc(C)c2S(=O)(=O)N2CCC(C(=O)N3CCCCC3)CC2)cc1	34*	-4	-1	0	-14
COc1ccc(NC(=O)CC2SC(=O)NC2=O)cc1 (stereo not given)	-12	-8	0	-18	36*
CCc1ccc(NC(=O)C(CC)n2nnc(C(=O)OC)c2C(=O)OC)cc1 (stereo not given)	x	x	-1	x	x
CC(NC(=O)CSc1nnc2n1CCCCC2)c1ccccc1Cl (stereo not given)	-1	-1	0	-2	-9
CC1CCCN(CCCCOc2cccc(Br)c2)C1 (stereo not given)	75*	0	0	-32	-20
COc1ccc(-c2cc(C(F)(F)F)n3nc(C)c(-c4ccccc4)c3n2)cc1OC	x	x	0	x	-2
COc1cccc(C(=O)/C=C/Nc2ccc(S(=O)(=O)Nc3cc(OC)nc(OC)n3)cc2)c1	-20	-2	0	-5	-5
COc1ccc(-c2nnc(NC(=O)C(C)C)s2)c(OC)c1	10	-1	1	-5	36*
O=C(O)CCCC(=O)Nc1cccc([N+](=O)[O-])c1	-14	-1	-1	-7	38*
CC1(C)COCN1C(=O)c1ccc(Cl)c(Cl)c1	4	-4	0	-13	-11
O=C(O)CCS(=O)(=O)c1ccccc1Cl	39*	-5	1	-10	16
Cc1ccccc1-c1nnc(SCC(=O)Nc2cccnc2Cl)o1	x	0	x	-6	x
CC(=O)c1ccc(NC(=O)CCc2c(C)nc3cc(-c4ccc(Cl)cc4)nn3c2C)cc1	x	x	0	x	6
COc1ccc(NC(=O)C2CCCN(S(=O)(=O)c3ccc(Br)s3)C2)cc1 (stereo not given)	x	x	-1	x	1
COc1ccc(NC(=O)/C(=C\c2ccc(OS(=O)(=O)c3ccc(C)cc3)cc2)NC(=O)c2ccccc2)cc1	-16	-1	0	7	40*
CC(O)CNc1nc2c(c(=O)n(Cc3ccccc3)c(=O)n2C)n1C (stereo not given)	-19	-4	1	-7	14
Cc1cc(C)n(C(=O)CNc2ccccc2Cl)n1	32*	-6	0	10	20
Cc1nc(Oc2ccccc2)c2ccsc2n1	5	-3	-2	-7	30*
CCOc1ccc(C(=O)NC2CC3CCCC(C2)N3Cc2ccccc2)cc1 (stereo not given)	x	-5	x	-16	x
